Laboratory results as given in PubChem BioAssay (Tox21).
Activity calls are given as the source filed them. Unless noted, calls come from the whole dose curve; as a rule, active = well fitted curve in the direction sought with a large enough effect in the repeat runs; inconclusive = weak or mixed curves; inactive = no such curve, though single readings can be large; an effect the other way counts as inactive or inconclusive.

Experiments:
[1] = qHTS assay to identify small molecule antagonists of the thyroid receptor (TR) signaling pathway (AID 743065); note: nearly all actives have a fitted effect of over 55% in size; note: potency is the fitted concentration of half-maximal effect
Method in brief: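 GH3.TRE-Luc rat pituitary cells (two TREs driving luciferase) were dosed with compound, then stimulated with 1 nM T3 (final) for 23.5 h at 37 C. ONE-Glo luminescence was the read-out, with CellTiter-Fluor fluorescence as the cytotoxicity counter-screen.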

[2] = tested on: thyroid hormone receptor (rat, GH3 cells); assay: qHTS assay to identify small molecule agonists of the thyroid receptor (TR) signaling pathway (AID 743066; calls by dose curve; note: potency is the fitted concentration of half-maximal effect)
[3] = qHTS assay to identify small molecule antagonists of the estrogen receptor alpha (ER-alpha) signaling pathway using the BG1 cell line - cell viability counter screen (AID 743081);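 note: compound given together with 17beta-estradiol as the ER stimulus; series mostly up to about 70 µM; nearly all actives have a fitted effect of over 45% in size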
Aromatase (Homo sapiens) = Aromatase (Homo sapiens) (UniProt P11511); assay: qHTS assay to identify aromatase inhibitors (AID 743083); note: nearly all actives have a fitted effect of over 55% in size; note: potency is the fitted concentration of half-maximal effect
[4] = qHTS assay to identify small molecule antagonists of the estrogen receptor alpha (ER-alpha) signaling pathway - cell viability counter screen (AID 743074; calls by dose curve;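 note: HEK293 cells carrying ER-alpha-UAS-bla reporter stimulated with 17beta-estradiol; nearly all actives have a fitted effect of over 45% in size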)
[5] = molecular target: Estrogen receptor (Homo sapiens) (UniProt P03372); assay: qHTS assay to identify small molecule antagonists of the estrogen receptor alpha (ER-alpha) signaling pathway (AID 743069; active = well fitted curve in the direction sought with a large enough effect in the signal ratio in the repeat runs, not every such curve was filed as active; inconclusive = weak or mixed curves, or effect the other way; inactive = no such curve, though single readings can be large or run the other way; the % refers to the signal ratio; note: potency is the fitted concentration of half-maximal effect)
Method in brief: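 HEK293 ER-alpha-UAS-bla GripTite cells, held overnight in 2% charcoal-stripped FBS, 5,000 cells/well, preincubated 4 h, then compound plus 17beta-estradiol for 18 h at 37C. Beta-lactamase read by LiveBLAzer B/G FRET substrate, 2 h at room temperature.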

[6] = molecular target: Estrogen receptor (Homo sapiens) (UniProt P03372); assay: qHTS assay to identify small molecule agonists of the estrogen receptor alpha (ER-alpha) signaling pathway (AID 743075; calls by dose curve)
[7] = molecular target: Estrogen receptor (Homo sapiens) (UniProt P03372); assay: qHTS assay to identify small molecule agonists of the estrogen receptor alpha (ER-alpha) signaling pathway using the BG1 cell line (AID 743079); note: nearly all actives have a fitted effect of over 20% in size; note: potency is the fitted concentration of half-maximal effect
[8] = qHTS assay to identify small molecule antagonists of the estrogen receptor alpha (ER-alpha) signaling pathway using the BG1 cell line (AID 743080; calls by dose curve;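 note: BG1 cells stimulated with 17beta-estradiol alongside compound; series mostly up to about 70 µM; nearly all actives have a fitted effect of over 25% in size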)
Method in brief: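 Endogenous full-length ER-alpha in BG1-Luc-4E2 cells drives a stably integrated 4×ERE luciferase gene; compounds were tested against 17beta-estradiol over 21.5 h, with luminescence and multiplexed viability fluorescence recorded.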

Measured: Potency

Estrogen receptor (Homo sapiens), sequence (P03372 whole entry, looked up): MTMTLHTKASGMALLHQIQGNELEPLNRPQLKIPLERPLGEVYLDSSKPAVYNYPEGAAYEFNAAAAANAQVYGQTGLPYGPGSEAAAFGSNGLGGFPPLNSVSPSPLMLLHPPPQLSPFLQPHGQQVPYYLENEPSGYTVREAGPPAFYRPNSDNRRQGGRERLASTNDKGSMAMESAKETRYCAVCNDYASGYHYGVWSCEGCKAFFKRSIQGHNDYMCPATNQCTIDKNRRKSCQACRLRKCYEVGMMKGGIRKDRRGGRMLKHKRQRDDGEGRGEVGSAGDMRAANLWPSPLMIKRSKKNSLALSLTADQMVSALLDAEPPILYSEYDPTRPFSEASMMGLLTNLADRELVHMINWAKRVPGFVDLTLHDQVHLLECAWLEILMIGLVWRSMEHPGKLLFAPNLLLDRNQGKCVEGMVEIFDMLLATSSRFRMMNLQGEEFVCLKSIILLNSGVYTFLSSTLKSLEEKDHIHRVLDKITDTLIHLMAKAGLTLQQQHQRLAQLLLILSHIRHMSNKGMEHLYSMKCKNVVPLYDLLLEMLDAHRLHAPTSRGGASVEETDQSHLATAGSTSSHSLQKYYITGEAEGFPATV
Aromatase (Homo sapiens), sequence (P11511 whole entry, looked up): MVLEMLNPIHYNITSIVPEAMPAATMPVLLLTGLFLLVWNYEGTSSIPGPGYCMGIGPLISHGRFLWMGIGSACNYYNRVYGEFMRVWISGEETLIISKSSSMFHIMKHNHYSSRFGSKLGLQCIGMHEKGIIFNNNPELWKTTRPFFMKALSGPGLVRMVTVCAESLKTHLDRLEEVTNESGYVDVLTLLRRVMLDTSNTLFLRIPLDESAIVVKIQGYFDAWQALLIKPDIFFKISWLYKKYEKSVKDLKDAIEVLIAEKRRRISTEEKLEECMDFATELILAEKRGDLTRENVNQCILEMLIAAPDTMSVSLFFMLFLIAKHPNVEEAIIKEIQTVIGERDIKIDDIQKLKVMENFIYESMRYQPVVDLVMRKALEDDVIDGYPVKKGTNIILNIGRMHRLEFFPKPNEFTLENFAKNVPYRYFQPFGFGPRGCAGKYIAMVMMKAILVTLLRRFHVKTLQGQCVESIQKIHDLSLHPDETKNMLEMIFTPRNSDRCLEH

COc1ccc(NC(C)=O)cc1
inactive: [1] | [2] | [3] | Aromatase (Homo sapiens)

CCC(=O)c1cccc(Cl)c1
inactive: [1] | [2] | [4] | [3] | Aromatase (Homo sapiens)

NS(=O)(=O)c1cc(C2(O)NC(=O)c3ccccc32)ccc1Cl (configuration not stated)
inactive: [1] | [2] | [4] | [3] | Aromatase (Homo sapiens)

CCC(C)OC(=O)N1CCCCC1CCO (configuration not stated)
inactive: [1] | [2] | [4] | [3] | Aromatase (Homo sapiens)

CC1=CC(=O)CCC1
inactive: [1] | [2] | [4] | [3] | Aromatase (Homo sapiens)

C=CC(=O)OCCCCCC
inactive: [1] | [2] | [4] | [3] | Aromatase (Homo sapiens)

NC1CCN(c2cccc(Cl)n2)CC1
inactive: [2] | [4] | Aromatase (Homo sapiens)

C=CCOc1nc(OCC=C)nc(OCC=C)n1
inactive: [1] | [2] | [4] | [3] | Aromatase (Homo sapiens)

CCN1CCCC(OC(=O)C(c2ccccc2)c2ccccc2)C1 (configuration not stated)
not listed: [1] | [3]
inactive: all other assays above

COc1ccc(N=[N+]([O-])c2ccc(OC)cc2)cc1
inactive: [2] | [4] | [6] | [3] | Aromatase (Homo sapiens)
active: [7] 0.0679 µM

CCOC(=O)[C@H](CCc1ccccc1)N[C@@H](C)C(=O)N1CCC[C@H]1C(=O)O
inactive: [1] | [2] | [4] | [3] | Aromatase (Homo sapiens)

c1ccc(SCCSc2ccccc2)cc1
inactive: [1] | [2] | [3] | Aromatase (Homo sapiens)

CCCC(C)CO (configuration not stated)
inactive: [1] | [2] | [4] | [3] | Aromatase (Homo sapiens)

C#CC(O)C(CC)CCCC (configuration not stated)
inactive: [1] | [2] | [4] | [3] | Aromatase (Homo sapiens)

CN(C)CCOC(c1ccc(Cl)cc1)c1ccccn1 (configuration not stated)
not listed: [1] | Aromatase (Homo sapiens)
inactive: all other assays above

CO[Si](OC)(OC)OC
inactive: [2] | [4] | [3] | Aromatase (Homo sapiens)

CCN1CCN(c2cc3c(cc2F)c(=O)c(C(=O)O)cn3C2CC2)CC1
inactive: [1] | [2] | [4] | [3] | Aromatase (Homo sapiens)

Nc1[nH]c(=O)ncc1F
not listed: [1] | [2]
inactive: all other assays above

CCC(=O)Nc1cccc(N)c1
not listed: [1] | [2]
inactive: all other assays above

CC(C)c1ccc2oc3nc(N)c(C(=O)O)cc3c(=O)c2c1
inactive: [2] | [4] | [3] | Aromatase (Homo sapiens)

CC(=O)c1ccc(C)cc1
not listed: [1] | [2]
inactive: all other assays above

COc1cc(C(=O)N2CCOCC2)cc(OC)c1OC
inactive: [1] | [2] | [4] | [3] | Aromatase (Homo sapiens)

CO
inactive: [1] | [2] | [4] | [3] | Aromatase (Homo sapiens)

N#CC1(O)CCCCC1
inactive: [1] | [2] | [4] | [3]

O=C(O)/C=C/c1ccc(/C=C/C(=O)O)cc1
inactive: [1] | [2] | [4] | [3] | Aromatase (Homo sapiens)

OC[C@H]1O[C@@H]2O[C@H]3[C@H](O)[C@@H](O)[C@@H](O[C@H]4[C@H](O)[C@@H](O)[C@@H](O[C@H]5[C@H](O)[C@@H](O)[C@@H](O[C@H]6[C@H](O)[C@@H](O)[C@@H](O[C@H]7[C@H](O)[C@@H](O)[C@@H](O[C@H]8[C@H](O)[C@@H](O)[C@@H](O[C@H]9[C@H](O)[C@@H](O)[C@@H](O[C@H]1[C@H](O)[C@H]2O)O[C@@H]9CO)O[C@@H]8CO)O[C@@H]7CO)O[C@@H]6CO)O[C@@H]5CO)O[C@@H]4CO)O[C@@H]3CO
inactive: [1] | [2] | [4] | [3] | Aromatase (Homo sapiens)

C1C2OC2C2C1C1CC2C2OC12 (configuration not stated)
inactive: [1] | [2] | [4] | [3] | Aromatase (Homo sapiens)

O=C(O)Cc1cc(I)c(Oc2cc(I)c(O)c(I)c2)c(I)c1
inactive: [4] | [6] | [3] | Aromatase (Homo sapiens)
active: [2] 0.003 µM | [5] 15.2 µM [inconclusive]

C=C(C)[C@H]1CC=C(C)CC1
not listed: [1] | [2]
inactive: all other assays above

CN(C)CCn1nnnc1SCC1=C(C(=O)O)N2C(=O)[C@@H](NC(=O)Cc3csc(N)n3)[C@H]2SC1
inactive: [1] | [2] | [3] | Aromatase (Homo sapiens)

CN(C)N=Nc1ccccc1
inactive: [1] | [2] | [4] | [3]

Cc1ccccc1C(=O)O
inactive: [1] | [2] | [4] | [3] | Aromatase (Homo sapiens)

CSc1nc(NC2CC2)nc(NC(C)(C)C)n1
inactive: [2] | [4] | [3] | Aromatase (Homo sapiens)

C=CCSCC1Nc2cc(Cl)c(S(N)(=O)=O)cc2S(=O)(=O)N1 (configuration not stated)
inactive: [1] | [2] | [4] | [3] | Aromatase (Homo sapiens)

CN(C)C(=O)C(CCN1CCC(O)(c2ccc(Cl)cc2)CC1)(c1ccccc1)c1ccccc1
inactive: [6]
active: [1] 8.41 µM | Aromatase (Homo sapiens) 26.6 µM
